# Data from the supplement of paper PMC6555819.
# Tested on: PPARg:RXRa 270nM:90nM, anti-RXR (NR concentration 270 nM, RXRa partner concentration 90 nM)
# Experiment: PBM binding z-score (relative to random genomic background probes); higher = stronger binding; sequences stand for … in GC…GCGATTGACAGCGTAGAATGAAGG
# In short: (§1)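 Probes were double-stranded and carried 34-nt variable regions with direct-repeat seeds, single-nucleotide variants, half-site ablations and random human genomic background sequences, printed on custom Agilent 4×180K protein-binding microarrays. Arrays were incubated 1 h with ligand-free nuclear receptor dimers in PBS pH 7.4, 2% milk, 0.02% Triton X-100, 1 mM DTT, 0.2 mg/mL BSA and 0.4 mg/ml salmon testes DNA. Antibodies against each partner (one per run) detected binding, and scanned fluorescence was regression-normalized. Binding z-scores use the random background probes as reference.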
row,Sequence,PBM binding z-score
1,CCAACTAGGTCAGAACAGGACAGTGAAGGATGAT,3.56
2,CATACAGGGTCAGCTAGGCCAGAGAAGGGACGGC,3.06
3,TGAATGACGTTATAAGATCAGGGAACGTTGCAAA,0.0909
4,ATCTCTCGGTAACCAAGTTCAGTGAATGCCGAAC,0.289
5,CCTAGCAGGCCAATCTGGGTCACCCAAGGCTTGA,2.51
6,GCTTGTCGATCAAGGTTAAGAAAGACTAAGCTAA,0.57
7,ATATGTAGGTTAAGGGTCACTCAGGTTGGTTCGC,10.2
8,GCTGCTAGGTTAGGTTGGTCAGCTAACGGGTACG,-0.464
9,ATCGAAAGGTCGACGAGGTGAGTGTACACCGTTT,3.72
10,CAAACTAGGTCACGAAAGGTCAAGGTCGAATGAC,8.38
11,TAGCCTAGGTCAGATGGGGCCAGTATACGCTATA,1.14
12,ATCGCAAGGTCGTGAGGTGAGTATACAGAAAGGC,1.84
13,TAGCATAGGTCATGGGCCAGTATACCACGCGAAC,5.31
14,TCTGCTAGGTCAGCTGGTCAGCTAACGAGCTGCC,1.78
15,GCTGTTAGGTCAGGTTGGTCAGCTAACGGGTACG,1
16,TCGGCTAGGTCAGTTGGTCAGCTAACGAGCTGCC,1.28
17,CCCATTAGTTGACCATAAGGGCAACCGAAGCTCG,0.482
18,TAGCTTAGGTCATTGGGCCAGTATAGTACGCATC,3.44
19,CCTTACGGGGCACTGACAGGTTATAGCATTTGGA,-0.156
20,TCGAGTAGGTTACCGATGGGGCATTCAGCTTTCT,1.3

row,Sequence,PBM binding z-score
1,TCTATTAGTTGATTAGGGCATCCGAAACAGCGGA,1.91
2,TCTGCTAGGTCGGTTGGTCAGCTAACGAGCTGCC,0.448
3,CGAACTAGGTCAGAACATGACAGTGAAGGATGAT,4.49
4,TTACCAAGGTGAGCCGAGGTCGTTGATCCAACTC,1.32
5,CAAACTAGGTCACCGGAAGGTCAACGTCCGCATG,8.04
6,CCTACTGGGCCACGAAAAGTCATTGATTCAGTGA,1.67
7,AATACAGGGTCATCGTAGACCAGAGTACGCACAG,6.17
8,CCTTACGGGTCACTCCAGGCTATAGCATCGGAGT,3.31
9,CCACACAGGTGAAAGGTAACTCAGTCTGGTACGC,5.54
10,TCCGACAGGTGAAGGTAACTCAGGTACGCAGTCG,1.09
11,ATCGATAGGTCGACGAGGTGAGTATACACCGTTT,0.567
12,TAGCCTAGGTCATGCAGGCCAGTATAGTGTCGGC,2.37
13,CGTCCAACGTCAGAGAGGTCAGTGAATGCCGAGT,0.537
14,CCCTACGGGTCACTGACAGGTTATAGCATTTGGA,3.77
15,AGAATGAGGTTACCAAACATCAGGGAAACGCTTG,2.19
16,CCTACTGGGCCATTCAGAGGTGATTGATCATATG,0.898
17,CCTACCAGGCCAGGGTCACTCAAGCATTTCGCTT,1.61
18,CGAACTAGGTCATCCAGGACAATGAATACATTGA,6.22
19,ACTAGTTGGTGAGCTGAGGTCACACACAATTCGG,2.09
20,CGTCCAAGCTCAAAGGTCAGTGAAGAGATGACGG,4.16

# Tested on: PPARg:RXRa 30nM:10nM, anti-RXR (NR concentration 30 nM, RXRa partner concentration 10 nM)
# Experiment: as above
# In short: as §1
row,Sequence,PBM binding z-score
1,CCAACTAGGTCAGAACAGGACAGTGAAGGATGAT,1.37
2,CATACAGGGTCAGCTAGGCCAGAGAAGGGACGGC,0.62
3,TGAATGACGTTATAAGATCAGGGAACGTTGCAAA,0.775
4,ATCTCTCGGTAACCAAGTTCAGTGAATGCCGAAC,-0.287
5,CCTAGCAGGCCAATCTGGGTCACCCAAGGCTTGA,-0.13
6,GCTTGTCGATCAAGGTTAAGAAAGACTAAGCTAA,0.0048
7,ATATGTAGGTTAAGGGTCACTCAGGTTGGTTCGC,10.8
8,GCTGCTAGGTTAGGTTGGTCAGCTAACGGGTACG,-0.769
9,ATCGAAAGGTCGACGAGGTGAGTGTACACCGTTT,1.14
10,CAAACTAGGTCACGAAAGGTCAAGGTCGAATGAC,7.12
11,TAGCCTAGGTCAGATGGGGCCAGTATACGCTATA,0.184
12,ATCGCAAGGTCGTGAGGTGAGTATACAGAAAGGC,0.321
13,TAGCATAGGTCATGGGCCAGTATACCACGCGAAC,2.04
14,TCTGCTAGGTCAGCTGGTCAGCTAACGAGCTGCC,1.12
15,GCTGTTAGGTCAGGTTGGTCAGCTAACGGGTACG,-0.41
16,TCGGCTAGGTCAGTTGGTCAGCTAACGAGCTGCC,0.913
17,CCCATTAGTTGACCATAAGGGCAACCGAAGCTCG,-0.068
18,TAGCTTAGGTCATTGGGCCAGTATAGTACGCATC,1
19,CCTTACGGGGCACTGACAGGTTATAGCATTTGGA,-0.0268
20,TCGAGTAGGTTACCGATGGGGCATTCAGCTTTCT,1.26

row,Sequence,PBM binding z-score
1,TCTATTAGTTGATTAGGGCATCCGAAACAGCGGA,3.47
2,TCTGCTAGGTCGGTTGGTCAGCTAACGAGCTGCC,0.962
3,CGAACTAGGTCAGAACATGACAGTGAAGGATGAT,2.05
4,TTACCAAGGTGAGCCGAGGTCGTTGATCCAACTC,-0.155
5,CAAACTAGGTCACCGGAAGGTCAACGTCCGCATG,5.72
6,CCTACTGGGCCACGAAAAGTCATTGATTCAGTGA,0.153
7,AATACAGGGTCATCGTAGACCAGAGTACGCACAG,2.73
8,CCTTACGGGTCACTCCAGGCTATAGCATCGGAGT,0.716
9,CCACACAGGTGAAAGGTAACTCAGTCTGGTACGC,3.68
10,TCCGACAGGTGAAGGTAACTCAGGTACGCAGTCG,2.1
11,ATCGATAGGTCGACGAGGTGAGTATACACCGTTT,0.467
12,TAGCCTAGGTCATGCAGGCCAGTATAGTGTCGGC,0.209
13,CGTCCAACGTCAGAGAGGTCAGTGAATGCCGAGT,-0.521
14,CCCTACGGGTCACTGACAGGTTATAGCATTTGGA,0.787
15,AGAATGAGGTTACCAAACATCAGGGAAACGCTTG,1.04
16,CCTACTGGGCCATTCAGAGGTGATTGATCATATG,-0.276
17,CCTACCAGGCCAGGGTCACTCAAGCATTTCGCTT,-0.554
18,CGAACTAGGTCATCCAGGACAATGAATACATTGA,4.07
19,ACTAGTTGGTGAGCTGAGGTCACACACAATTCGG,0.341
20,CGTCCAAGCTCAAAGGTCAGTGAAGAGATGACGG,2.1
